Measurements taken from PubChem BioAssay (EPA / NIEHS).
Several values for one entry are separate records, joined by “and”; a condition that tells them apart may be missing. Equal values may be shown once. Inconclusive results are not listed. Where a structure was tested more than once in an assay, its records may differ in their call. Activity calls are given as the source filed them. Rule for the calls, unless noted: active = hit-call score of the fitted dose curve at least 0.9, where 1 is the maximum; inactive = score below 0.9.

How the values were obtained:
[1] = CCTE_Shafer_MEA_acute_burst_number: CCTE's Neural Acute Assay for Single-Electrode Bursts, Shafer Lab (AID 2284013)
Outline: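 Burst totals were derived with adaptive spike detection (8x rms threshold) on filtered signals from rat cortical cultures; change relative to pre-treatment baseline after 40-min compound exposure (0.03-40 uM) was fitted in the negative direction against DMSO.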

[2] = CCTE_Shafer_MEA_acute_burst_duration_mean: CCTE's Neural Acute Assay for Mean Burst Duration, Shafer Lab (AID 2284014);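 note: hits are decreases in mean burst duration relative to DMSO controls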
Outline: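 Acute exposure of mature rat cortical networks (DIV 13 or 15) grown on microelectrode arrays to 0.03-40 uM compound. Mean burst duration compared with the 40-min pre-dose baseline over a 40-min post-dose recording at 37 C.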

[3] = CCTE_Shafer_MEA_acute_per_burst_spike_number_mean: CCTE's Neural Acute Assay for Average Number of Spikes Per Burst, Shafer Lab (AID 2284015);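 note: hits are decreases in mean spikes per burst versus baseline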
Outline: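 Read-out: percent change in mean spikes per burst, each well's post-exposure 40-min recording versus its own 40-min baseline. Rat cortical cultures, DIV 13 or 15, compounds 0.03-40 uM; DMSO is negative control, loss-of-signal fitting.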

[4] = CCTE_Shafer_MEA_acute_interburst_interval_mean: CCTE's Neural Acute Assay for Mean Interburst Interval, Shafer Lab (AID 2284016);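 note: percent change of mean interburst interval versus each well's own pre-dose baseline; curves fitted for decrease in interburst interval relative to DMSO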
Outline: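 Rat cortical cultures, DIV 13/15; 20 min equilibration, 40 min baseline, compound 0.03-40 uM, 40 min re-recording, 37 C. Spikes detected at 8x rms noise (300-5000 Hz band-pass). Endpoint: % change in interburst interval, fitted in loss direction vs DMSO.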

[5] = CCTE_Shafer_MEA_acute_burst_percentage_mean: CCTE's Neural Acute Assay for Percentage of Spikes in a Burst, Shafer Lab (AID 2284017);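 for AC50: curve fitted for loss of signal so potency reflects decreased burst percentage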
Outline: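 Rat cortical cultures, DIV 13/15, 37 C. Spikes detected at 8x rms noise (300-5000 Hz band-pass). Burst spikes/total spikes averaged across electrodes per well; % change post- vs pre-treatment (40 min each), loss-of-signal fit vs DMSO.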

[6] = CCTE_Shafer_MEA_acute_burst_percentage_std: CCTE's Neural Acute Assay for Standard Deviation of Burst Percentage, Shafer Lab (AID 2284018);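 note: fitted in the negative direction so actives lower burst percentage SD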
Outline: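 Primary rat cortical neurons on 16-electrode MEA wells were recorded 40 min at baseline (DIV 13 or 15), then 40 min after compound (0.03-40 uM), at 37 C. Well value is SD across electrodes of spikes-in-bursts/total spikes; endpoint is percent change, DMSO-referenced.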

[7] = CCTE_Shafer_MEA_acute_per_network_burst_spike_number_mean: CCTE's Neural Acute Assay for Average Number of Spikes in a Network Burst, Shafer Lab (AID 2284019);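 for AC50: curve fitted for loss of signal so actives reduce spikes per network burst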
Outline: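 Acute exposure of rat primary cortical networks (DIV 13/15) on MEAs; adaptive spike detection at 8x rms noise, 37 C. Percent change in spikes per network burst after 40 min with compound (0.03-40 uM), negative direction vs DMSO.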

[8] = CCTE_Shafer_MEA_acute_per_network_burst_spike_number_std: CCTE's Neural Acute Assay for Standard Deviation of Number of Spikes in a Network Burst, Shafer Lab (AID 2284020);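 note: fitted for decrease in spike-number SD versus DMSO so actives lower it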
Outline: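 Acute MEA exposure, rat cortical neurons, 0.03-40 uM. Per-well % change versus own baseline; DMSO as negative control.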

[9] = CCTE_Shafer_MEA_acute_per_network_burst_electrodes_number_mean: CCTE's Neural Acute Assay for Mean Number of Electrodes in a Network Burst, Shafer Lab (AID 2284021);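 note: curves fitted for decreases only so hits reduce electrodes per burst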
Outline: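 Rat primary cortical neurons on 48-well MEAs, DIV 13 or 15, were treated at 0.03-40 uM. Spikes were detected at 8x rms noise and recorded at 37 C. The mean electrodes per network burst in a 40 min exposure recording was expressed as percent change from a 40 min baseline.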

[10] = CCTE_Shafer_MEA_acute_network_burst_percentage: CCTE's Neural Acute Assay for Percentage of Network Bursts, Shafer Lab (AID 2284022);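 note: curves fitted for loss so actives lower network burst percentage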
Outline: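 Rat primary cortical neuron networks on 48-well MEA plates, DIV 13 or 15, treated acutely with compound (0.03-40 uM, at least three wells). Percent of spikes within network bursts compared between 40-min recordings before and during exposure at 37 C, expressed as percent change.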

[11] = CCTE_Shafer_MEA_acute_cross_correlation_area: CCTE's Neural Acute Assay for Area of Cross Correlation, Shafer Lab (AID 2284024);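 note: curves fitted for loss of cross-correlation area so actives lower synchrony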
Outline: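 Rat primary cortical neurons on 48-well MEA, DIV 13 or 15; compounds 0.03-40 uM. Baseline and post-exposure 40 min recordings at 37 C; percent change in area under pooled inter-electrode cross-correlation near zero lag, relative to DMSO.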

[12] = CCTE_Shafer_MEA_acute_cross_correlation_HWHM: CCTE's Neural Acute Assay for Cross Correlation at Half Width at Half Maximum, Shafer Lab (AID 2284026);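 note: percent change per well from pre-dose baseline in spike cross-correlogram half width; hits are a decrease in cross-correlogram half width relative to DMSO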
Outline: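 Rat primary cortical neurons on 48-well MEA plates; 40-min baseline and 40-min post-exposure recordings at 37 C on DIV 13 or 15, compounds 0.03-40 uM. Spikes detected at 8x rms noise; percent change in cross-correlogram HWHM per well vs baseline.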

[13] = CCTE_Shafer_MEA_acute_synchrony_index: CCTE's Neural Acute Assay for Synchrony, Shafer Lab (AID 2284027);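 note: network synchrony index of spontaneous spiking in primary rat cortical neurons on MEAs; fitted for loss of signal so actives lower synchrony relative to DMSO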
Outline: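 The synchrony index is taken as percent change per well between a 40 min baseline and a 40 min recording with compound (0.03–40 uM), at 37C. Rat cortical cultures on multiwell MEAs at DIV 13 or 15, spike threshold 8× rms noise.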

[14] = target: Estrogen receptor (Homo sapiens) (UniProt P03372); assay: CCTE_Deisenroth_AIME_384WELL_LUC_Active: CCTE's 384-well Estrogen Receptor Transactivation Assay with AIME metabolic competence (ERTA luciferase; metabolism positive), Deisenroth Lab (AID 2284030; active = hit-call score of the fitted dose curve at least 0.9, where 1 is the maximum)
Sequence of Estrogen receptor (Homo sapiens) (P03372 whole entry, looked up): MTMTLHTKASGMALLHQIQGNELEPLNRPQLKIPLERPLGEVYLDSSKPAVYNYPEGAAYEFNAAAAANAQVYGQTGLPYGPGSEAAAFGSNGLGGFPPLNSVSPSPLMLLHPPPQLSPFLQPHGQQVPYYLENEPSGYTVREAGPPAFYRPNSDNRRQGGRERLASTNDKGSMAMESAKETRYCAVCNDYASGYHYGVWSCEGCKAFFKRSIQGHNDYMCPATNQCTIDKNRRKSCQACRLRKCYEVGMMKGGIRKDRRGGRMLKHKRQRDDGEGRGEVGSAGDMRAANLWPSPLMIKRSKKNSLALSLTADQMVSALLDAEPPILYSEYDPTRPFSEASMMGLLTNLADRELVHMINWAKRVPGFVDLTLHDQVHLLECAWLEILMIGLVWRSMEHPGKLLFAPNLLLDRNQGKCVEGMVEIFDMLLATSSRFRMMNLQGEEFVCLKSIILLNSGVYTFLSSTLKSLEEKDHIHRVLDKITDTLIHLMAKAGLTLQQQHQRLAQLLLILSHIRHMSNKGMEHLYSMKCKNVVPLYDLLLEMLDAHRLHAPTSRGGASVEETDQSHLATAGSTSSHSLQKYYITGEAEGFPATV
Outline: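 Chemicals (10-point, 0.002-200 uM) were first incubated 2 hours with alginate-immobilized induced male Sprague Dawley rat liver S9. The conditioned medium was then applied to VM7Luc4E2 cells for 24 hours, with ER luciferase induction read by luminescence relative to 17beta-estradiol.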

[15] = CCTE_Shafer_MEA_dev_firing_rate_mean: CCTE's Neural Network Formation Assay for Mean Firing Rate, Shafer Lab (AID 2284031);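 for AC50: curve fitted for loss of firing so AC50 reflects decreased mean firing rate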
Outline: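 Spike frequency (spikes/recording length, averaged over active electrodes) was recorded on days 5, 7, 9 and 12 and collapsed to AUC; rat cortical cultures received compound continuously over 12 days of network development.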

[16] = CCTE_Shafer_MEA_dev_per_burst_spike_percent: CCTE's Neural Network Formation Assay for Percent of Spikes in a Burst, Shafer Lab (AID 2284032);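 for AC50: fitted as a decrease in burst spike percentage below DMSO baseline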
Outline: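 Value is trapezoidal AUC over recordings on days 5, 7, 9 and 12 of the well-mean fraction of spikes falling in single-electrode bursts; rat cortical cultures exposed continuously from plating, treatment renewed DIV 5 and 9, fitted downward against DMSO.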

Measured: AC50

Cc1c(F)c(F)c(COC(=O)C2C(/C=C(\Cl)C(F)(F)F)C2(C)C)c(F)c1F (centres undefined)
inactive: [2] | [4] | [6] | [14]
active: [1] 0.226 µM | [3] 1.76 µM | [5] 0.24 µM | [7] 32.6 nM | [8] 0.0979 µM | [9] 145 nM | [10] 0.567 µM | [11] 0.0953 µM | [12] 28.1 µM | [13] 0.433 µM | [15] 0.598 µM | [16] 1.83 µM

O=C(O)c1nc(Cl)ccc1Cl
inactive: [1] | [2] | [3] | [4] | [5] | [6] | [7] | [8] | [9] | [10] | [11] | [12] | [13] | [14]

COc1cnc(OC)n2nc(NS(=O)(=O)c3c(OCC(F)F)cccc3C(F)(F)F)nc12
active: [14] 21.2 µM

C=CC1(C)OC(=O)N(c2cc(Cl)cc(Cl)c2)C1=O (centres undefined)
inactive: [14] | [15] | [16]

C#CCOS(=O)OC1CCCCC1Oc1ccc(C(C)(C)C)cc1 (centres undefined)
active: [3] 33.6 µM | [5] 32 µM | [6] 34.6 µM | [12] 20 µM | [13] 32.5 µM
inactive: [1] | [2] | [4] | [7] | [8] | [9] | [10] | [11]

N#Cc1nn(-c2c(Cl)cc(C(F)(F)F)cc2Cl)c(N)c1S(=O)C(F)(F)F (centres undefined)
active: [3] 1.87 µM | [4] 8.32 µM | [5] 33.4 µM and 24.2 µM | [6] 36.5 µM and 3.5 µM | [7] 1.59 µM and 666 nM | [9] 1.36 µM and 1.28 µM | [12] 13.3 µM and 24.6 µM | [13] 33.4 µM and 23.4 µM
inactive: [1] | [2] | [3] | [4] | [8] | [10] | [11] | [15] | [16]

C=CCC1=C(C)[C@@H](OC(=O)[C@@H]2[C@@H](C=C(C)C)C2(C)C)CC1=O
inactive: [2] | [3] | [4] | [6] | [7] | [8] | [11] | [15] | [16]
active: [1] 4.02 µM | [5] 36.5 µM | [9] 10800 nM | [10] 31 µM | [12] 36.2 µM | [13] 27.2 µM

CCOC(=O)CC(SP(=S)(OC)OC)C(=O)OCC (centres undefined)
inactive: [15]
active: [16] 20.9 µM and 15 µM

C=CCC1=C(C)C(OC(=O)C2C(C=C(C)C)C2(C)C)CC1=O (centres undefined)
inactive: [1] | [2] | [3] | [4] | [6] | [7] | [8] | [9] | [11] | [12] | [15] | [16]
active: [3] 2.93 µM | [4] 3.88 µM | [5] 6.49 µM and 2.93 µM | [8] 0.727 µM | [10] 7.43 µM and 1.34 µM | [12] 2.38 µM | [13] 5.52 µM and 2.93 µM | [16] 14.8 µM

COC(=O)C(C)Oc1ccc(Oc2ccc(Cl)cc2Cl)cc1 (centres undefined)
active: [5] 20 µM | [10] 25.7 µM | [12] 11.7 µM | [13] 20 µM
inactive: [1] | [2] | [3] | [4] | [6] | [7] | [8] | [9] | [11]
